# In publication PMC7862700, “An all-to-all approach to the identification of sequence-specific readers for epigenetic DNA modifications on cytosine”:
# What was measured:
# Experiment in all cases: DAPPL (digital affinity profiling via proximity ligation, sequencing); 10 mM Tris-HCl pH 7.5, 50 mM NaCl, 1 mM DTT, 4% glycerol, room temperature, 30 min; GST-TFs on glutathione beads, 16-mer random dsDNA library, 0.1% formaldehyde crosslink after washing; high values mean tight binding
# Conditions in all cases: protein: recombinant; tags: N-terminal GST; dsDNA, one strand shown
# ETV1 = ETV1 (Homo sapiens, UniProt P50549 1-477)
# Chain of ETV1 (P50549 whole entry, the tested form may be a part): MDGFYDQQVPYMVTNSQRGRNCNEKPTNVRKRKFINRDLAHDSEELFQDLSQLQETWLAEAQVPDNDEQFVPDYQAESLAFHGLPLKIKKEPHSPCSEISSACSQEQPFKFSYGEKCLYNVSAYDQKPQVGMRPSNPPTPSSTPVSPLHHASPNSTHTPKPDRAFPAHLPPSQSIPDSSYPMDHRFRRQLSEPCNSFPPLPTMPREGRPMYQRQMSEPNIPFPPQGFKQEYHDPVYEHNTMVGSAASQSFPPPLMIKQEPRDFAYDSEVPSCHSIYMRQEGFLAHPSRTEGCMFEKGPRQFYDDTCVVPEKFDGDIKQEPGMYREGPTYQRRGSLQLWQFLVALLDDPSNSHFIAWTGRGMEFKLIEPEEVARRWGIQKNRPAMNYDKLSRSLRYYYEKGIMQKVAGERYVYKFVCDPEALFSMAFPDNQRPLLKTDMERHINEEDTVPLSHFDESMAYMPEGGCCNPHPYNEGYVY
# Outline: (§1)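 Each value of binding signal is a hexamer's read frequency for a factor divided by the same hexamer's frequency in the tag-only sample. Barcoded, bead-captured GST fusions of human transcription factors made in yeast were pooled with that sample and incubated with 200 nmole of a random double-stranded 16-mer DNA library in Tris/NaCl/DTT/glycerol buffer at room temperature for 30 min. Washing, 0.1% formaldehyde crosslinking, proximity ligation, PCR and Illumina NextSeq500 sequencing followed.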
# ERF = target: T1, ERF (Homo sapiens, UniProt P50548 1-548)
# T1 sequence: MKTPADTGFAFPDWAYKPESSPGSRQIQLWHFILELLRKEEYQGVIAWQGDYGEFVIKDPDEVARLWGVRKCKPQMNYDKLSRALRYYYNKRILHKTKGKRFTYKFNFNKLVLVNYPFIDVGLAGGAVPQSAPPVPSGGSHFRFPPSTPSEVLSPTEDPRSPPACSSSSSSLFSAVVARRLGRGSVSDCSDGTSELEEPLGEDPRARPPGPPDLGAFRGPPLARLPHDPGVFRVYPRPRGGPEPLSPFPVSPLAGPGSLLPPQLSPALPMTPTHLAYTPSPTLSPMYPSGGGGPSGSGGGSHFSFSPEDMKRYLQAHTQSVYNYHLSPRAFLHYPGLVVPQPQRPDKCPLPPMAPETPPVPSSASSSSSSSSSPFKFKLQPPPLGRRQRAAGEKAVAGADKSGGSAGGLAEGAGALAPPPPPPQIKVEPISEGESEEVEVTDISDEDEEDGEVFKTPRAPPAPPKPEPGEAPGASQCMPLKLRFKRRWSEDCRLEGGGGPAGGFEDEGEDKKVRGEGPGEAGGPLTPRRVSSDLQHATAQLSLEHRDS
# Outline: as §1
# ETV3L = target: T2, ETV3L (Homo sapiens, UniProt Q6ZN32 1-361)
# T2 sequence: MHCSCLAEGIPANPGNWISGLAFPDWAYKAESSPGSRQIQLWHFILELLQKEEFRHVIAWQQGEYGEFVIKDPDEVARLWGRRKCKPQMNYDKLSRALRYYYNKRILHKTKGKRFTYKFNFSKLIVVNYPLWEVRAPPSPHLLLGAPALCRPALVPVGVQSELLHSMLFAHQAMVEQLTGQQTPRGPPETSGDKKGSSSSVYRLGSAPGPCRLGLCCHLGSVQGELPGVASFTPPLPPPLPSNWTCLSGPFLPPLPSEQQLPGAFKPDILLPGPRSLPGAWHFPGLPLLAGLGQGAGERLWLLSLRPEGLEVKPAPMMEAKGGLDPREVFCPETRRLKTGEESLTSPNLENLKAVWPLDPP
# Outline: as §1
# ETS2 = target: T3, ETS2 (Homo sapiens, UniProt P15036 1-469)
# T3 sequence: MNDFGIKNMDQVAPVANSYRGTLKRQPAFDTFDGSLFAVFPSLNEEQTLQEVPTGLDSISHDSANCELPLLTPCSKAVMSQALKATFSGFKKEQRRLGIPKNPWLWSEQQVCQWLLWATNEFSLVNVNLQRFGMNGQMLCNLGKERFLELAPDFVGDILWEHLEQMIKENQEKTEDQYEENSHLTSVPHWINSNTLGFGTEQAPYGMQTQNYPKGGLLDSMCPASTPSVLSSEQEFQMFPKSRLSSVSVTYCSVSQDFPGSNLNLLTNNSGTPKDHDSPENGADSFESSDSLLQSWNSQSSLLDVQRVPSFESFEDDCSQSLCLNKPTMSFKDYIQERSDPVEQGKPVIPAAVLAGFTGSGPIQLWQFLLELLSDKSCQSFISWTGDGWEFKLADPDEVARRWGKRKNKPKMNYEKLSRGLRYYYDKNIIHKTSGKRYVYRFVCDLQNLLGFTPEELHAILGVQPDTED
# Outline: as §1
# SPDEF = target: T4, SPDEF (Homo sapiens, UniProt O95238 1-335)
# T4 sequence: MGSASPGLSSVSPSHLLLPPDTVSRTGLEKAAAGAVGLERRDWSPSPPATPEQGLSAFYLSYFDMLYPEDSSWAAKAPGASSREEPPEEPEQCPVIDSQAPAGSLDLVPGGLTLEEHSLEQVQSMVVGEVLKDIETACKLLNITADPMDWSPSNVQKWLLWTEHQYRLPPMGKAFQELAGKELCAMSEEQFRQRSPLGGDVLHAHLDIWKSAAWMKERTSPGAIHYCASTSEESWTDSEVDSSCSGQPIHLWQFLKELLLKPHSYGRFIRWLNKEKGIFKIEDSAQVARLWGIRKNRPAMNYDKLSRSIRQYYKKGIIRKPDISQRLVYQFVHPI
# Outline: as §1
# ETV7 = target: T5, ETV7 (Homo sapiens, UniProt Q9Y603 1-341)
# T5 sequence: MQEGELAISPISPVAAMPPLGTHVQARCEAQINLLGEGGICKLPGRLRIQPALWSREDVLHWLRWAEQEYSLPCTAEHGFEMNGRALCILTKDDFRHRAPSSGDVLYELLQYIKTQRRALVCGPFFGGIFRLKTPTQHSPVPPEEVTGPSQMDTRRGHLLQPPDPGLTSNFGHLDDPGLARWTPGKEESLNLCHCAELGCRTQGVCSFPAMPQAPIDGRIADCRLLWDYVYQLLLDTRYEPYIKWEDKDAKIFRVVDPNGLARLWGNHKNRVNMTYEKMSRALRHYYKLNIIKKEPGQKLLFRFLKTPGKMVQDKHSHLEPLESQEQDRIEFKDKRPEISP
# Outline: as §1
# ELF5 = target: T6, ELF5 (Homo sapiens, UniProt Q9UKW6-2 1-255)
# T6 sequence: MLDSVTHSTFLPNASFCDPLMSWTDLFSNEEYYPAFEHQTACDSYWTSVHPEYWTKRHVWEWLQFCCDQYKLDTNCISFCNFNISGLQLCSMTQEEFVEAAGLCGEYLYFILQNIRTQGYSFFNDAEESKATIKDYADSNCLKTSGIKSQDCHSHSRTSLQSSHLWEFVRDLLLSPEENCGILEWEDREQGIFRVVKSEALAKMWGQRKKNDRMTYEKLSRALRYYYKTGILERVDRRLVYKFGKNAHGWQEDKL
# Outline: as §1
# ETV3 = target: T7, ETV3 (Homo sapiens, UniProt P41162-2 1-143)
# T7 sequence: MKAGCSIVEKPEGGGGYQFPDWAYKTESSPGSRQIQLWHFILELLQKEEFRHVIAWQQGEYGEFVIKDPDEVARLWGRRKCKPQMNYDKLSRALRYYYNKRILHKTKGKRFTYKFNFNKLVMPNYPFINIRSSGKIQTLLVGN
# Outline: as §1
# ETV6 = ETV6 (Homo sapiens, UniProt P41212 1-452)
# Chain of ETV6 (P41212 whole entry): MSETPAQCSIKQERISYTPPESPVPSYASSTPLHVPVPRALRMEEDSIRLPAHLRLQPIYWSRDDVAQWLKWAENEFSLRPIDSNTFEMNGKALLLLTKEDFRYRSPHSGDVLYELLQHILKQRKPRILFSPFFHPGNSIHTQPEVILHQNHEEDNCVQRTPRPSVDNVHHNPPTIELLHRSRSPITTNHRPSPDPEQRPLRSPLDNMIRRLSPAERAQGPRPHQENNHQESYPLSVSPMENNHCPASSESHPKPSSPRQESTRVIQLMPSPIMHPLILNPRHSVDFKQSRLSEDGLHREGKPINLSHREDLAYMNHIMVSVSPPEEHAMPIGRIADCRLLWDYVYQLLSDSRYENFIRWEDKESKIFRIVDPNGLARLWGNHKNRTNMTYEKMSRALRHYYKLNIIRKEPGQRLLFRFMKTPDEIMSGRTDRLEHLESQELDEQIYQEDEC
# Outline: as §1
sequence,measurement,setting,value
AACATC,binding signal,ETV1,"1.43 fold enrichment (6-mer frequency, TF over GST control)"
same,binding signal,ERF,"1.43 fold enrichment (6-mer frequency, TF over GST control)"
same,binding signal,ETV3L,"1.41 fold enrichment (6-mer frequency, TF over GST control)"
same,binding signal,ETS2,"1.45 fold enrichment (6-mer frequency, TF over GST control)"
same,binding signal,SPDEF,"1.68 fold enrichment (6-mer frequency, TF over GST control)"
same,binding signal,ETV7,"1.35 fold enrichment (6-mer frequency, TF over GST control)"
same,binding signal,ELF5,"1.64 fold enrichment (6-mer frequency, TF over GST control)"
same,binding signal,ETV3,"1.5 fold enrichment (6-mer frequency, TF over GST control)"
same,binding signal,ETV6,"1.4 fold enrichment (6-mer frequency, TF over GST control)"
